Experimental data as given in PubChem BioAssay.
Values without a mark were called inactive. The rule behind the calls is not given here.

These compounds were tested on Aerobactin synthetase IucA (Klebsiella pneumoniae hvKP1) (assay: Biochemical IucA enzyme inhibition primary screen of the Spectrum library (AID 1346200;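 note: 100% = wells without compound and 0% = wells lacking enzyme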)). Details: malachite green pyrophosphate, A620, at 8 µM, hits give low values.

SMILES	activity remaining [%]
COc1ccc2c(c1)OC1(O)COc3cc(OC)c(OC)cc3C1=C2 (stereo not given)	107
CCCCc1nc(Cl)c(CO)n1Cc1ccc(-c2ccccc2-c2nn[nH]n2)cc1	110
C=CCCCCCCCCCCCC(O)CC(O)COC(C)=O (stereo not given) (tested in a mixture with another compound)	81.7
Oc1cc2c(cc1O)C1c3ccc(O)c(O)c3OCC1(O)C2 (stereo not given)	109
COc1ccc2c(c1)c(CC(=O)OCC(=O)O)c(C)n2C(=O)c1ccc(Cl)cc1	92.7
O=C(O)CCCN1C(=O)c2cccc3cccc(c23)C1=O	110
CC(=O)N[C@@H](CC(=O)O)C(=O)O	110
COc1cc(O)cc(OC)c1OC	104
CCn1cc(C(=O)O)c(=O)c2cnc(N3CCCC3)nc21	105
CC(=O)O[C@H]1C[C@@H](O)C(C)(C)C2C[C@@H](OC(C)=O)[C@]3(C)C(CC[C@@]4(C)[C@H](c5ccoc5)OC(=O)C5OC543)[C@]21C (stereo not given in full)	104
Oc1cccc(O)c1	116
CCCc1nc(C)c2c(=O)[nH]c(-c3cc(S(=O)(=O)N4CCN(CC)CC4)ccc3OCC)nn12	111
CC1(C)O[C@H]2CC(=O)OC[C@]23[C@H]2CC[C@@]4(C)[C@H](c5ccoc5)OC(=O)[C@H]5O[C@]54[C@]2(C)C(=O)C[C@@H]13	112
CCN(CC)CCOC(=O)C(c1ccccc1)c1ccccc1	112
Cc1cc(C(C)(C)CC(C)(C)C)ccc1OCCOCC[N+](C)(C)Cc1ccccc1	118
CC(C)(O)[C@@H]1CC[C@](C)([C@H]2[C@@H](O)C[C@@]3(C)C4C[C@H](O[C@@H]5O[C@H](CO)[C@@H](O)[C@H](O)[C@H]5O)C5C(C)(C)[C@@H](O[C@@H]6OC[C@@H](O)[C@H](O)[C@H]6O)CC[C@@]56C[C@@]46CC[C@]23C)O1 (stereo not given in full)	93
CCCCCCCCCCC[C@@H](C[C@H]1OC(=O)[C@H]1CCCCCC)OC(=O)[C@@H](CC(C)C)NC=O	112
O=c1[nH]c2cc(Cl)c(Cl)cc2[nH]c1=O	121
COC(=O)[C@H](c1ccccc1Cl)N1CCc2sccc2C1	119
COC(=O)C[C@H]1C(C)(C)C(=O)[C@@H]2CC3=C4CC(=O)O[C@@H](c5ccoc5)[C@]4(C)CCC3C1(C)C2=O (stereo not given in full)	102

SMILES	activity remaining [%]
CC(CC(O)C1OC1(C)C)[C@@H]1CCC2(C)C3=CCC4C(C)(C)C(=O)CCC4(C)C3CC[C@@]12C (stereo not given in full)	102
CCCCCCNC(=O)n1cc(F)c(=O)[nH]c1=O	112
COc1ccc2oc3ccccc3c(=O)c2c1	106
CO[C@@H]1[C@@H](O[C@@H]2O[C@H](C)[C@@H](O[C@H]3C[C@@](C)(O)[C@H](O)[C@H](C)O3)[C@H](N(C)C)[C@H]2O)[C@@H](CC=O)C[C@@H](C)[C@@H](O[C@H]2CC[C@H](N(C)C)[C@@H](C)O2)/C=C/C=C/C[C@H](C)OC(=O)C[C@H]1O	96.2
CCCc1cc(C(N)=S)ccn1	110
CCC(C)C(=O)O[C@@H]1C[C@@]2(C)[C@H](c3ccoc3)OC(=O)CC23OC2(C)OC34[C@H](OC(=O)C(C)C)[C@@]3(O)[C@@H](OC(=O)C5(C)OC5C)[C@@]5(C)C[C@]3(O)[C@@](C)([C@H]5CC(=O)OC)C14O2 (stereo not given in full)	112
CC1(C)C(=O)CC[C@@]2(C)C1C[C@@H](O)[C@@]1(C)C3=CC(=O)O[C@@H](c4ccoc4)[C@]3(C)CCC21 (stereo not given in full)	111
C/C=C/CC(C)C(O)C1C(=O)NC(CC)C(=O)N(C)CC(=O)N(C)C(CC(C)C)C(=O)NC(C(C)C)C(=O)N(C)C(CC(C)C)C(=O)NC(C)C(=O)NC(C)C(=O)N(C)C(CC(C)C)C(=O)N(C)C(CC(C)C)C(=O)N(C)C(C(C)C)C(=O)N1C (stereo not given)	113
CC1(C)O[C@@H]2CC3C4C[C@H](F)C5=CC(=O)C=C[C@]5(C)[C@@]4(F)[C@@H](O)C[C@]3(C)[C@]2(C(=O)CO)O1 (stereo not given in full)	99.1
O=C1C=CC2=C3c4cc(O)c(O)cc4CC3(O)COC2=C1O (stereo not given)	94.5
C=C[C@@](C)(O)CCC1C(=C)C[C@H](O)C2C(C)(C)CCCC12C (stereo not given in full)	123
C[C@H]1[C@H]2CCC3C4CC=C5C[C@@H](N(C)C)CC[C@]5(C)C4CC[C@@]32CN1C (stereo not given in full)	119
CC1(C)O[C@@H]2[C@@H](CO[C@@]3(COS(N)(=O)=O)OC(C)(C)O[C@@H]23)O1	115
O=C(CCc1ccc(O)cc1)c1c(O)cc(O)cc1O[C@@H]1O[C@H](CO)[C@@H](O)[C@H](O)[C@H]1O	105
C#CCCCCCCCCCCCC(O)CC(O)CO (stereo not given)	98.4
COCCc1ccc(OCC(O)CNC(C)C)cc1 (stereo not given)	113
CC1=C2[C@](C)(C=CC1=O)C[C@H](O)[C@H]1[C@H](C)C(=O)O[C@]21C	107
COc1ccc2cc([C@H](C)CO)ccc2c1	118
COc1cc2c(cc1OC)C1(O)C(=O)c3ccc(O)c(C(=O)O)c3OC1CO2 (stereo not given)	117
O=C(O)CCCc1ccccc1	111
